Shown is part of a subset that was picked to be rich in hits.
TDP1 cell CPT = qHTS for Inhibitors of human tyrosyl-DNA phosphodiesterase 1 (TDP1): qHTS in cells in presence of CPT. chicken DT40 Tdp1-/-;hTDP1 cells + 20 nM CPT, ATP luminescence, 48 h. Potency, µM (doses to about 46.2 µM), actives largely listed as inhibitors. hit rate 12% among 420,000. AID 686979, 2013; also: nearly all actives have a fitted effect of over 55% in size
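Chicken DT40 Tdp1-/- cells complemented with human TDP1, 400 cells/well, exposed to compounds plus 20 nM camptothecin for at least 48 h at 37 C; viability read as ATP content by CellTiter-Glo luminescence.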
HT1080 IDH1KD tx = qHTS for induction of synthetic lethality in tumor cells producing 2HG: qHTS for the HT-1080-IDH1KD cell line; HT-1080 IDH1 knockdown viability, ATP luminescence, 48 h; Potency, µM (titrated, usually from 46.1 µM), most hits filed as cytotoxic; hit rate 2% among 360,000; AID 686971, 2013
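CellTiter-Glo luminescence after 48 h compound exposure at 37 degrees C of IDH1-knockdown HT-1080 cells in 5% FBS RPMI. %Activity scaled between DMSO wells and cell-free media wells, with curves fitted and assigned curve classes.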
12-LOX inh = Primary qHTS assay for inhibitors of human arachidonate 12S-lipoxygenase (ALOX12): Round 2; Potency, µM (series often up to 108 µM), usual class: inhibitors; hit rate 1.1% among 580,000; purified 12hLO, xylenol orange hydroperoxide absorbance; Polyunsaturated fatty acid lipoxygenase ALOX12 (Homo sapiens), P18054
Target sequence (P18054 whole entry, looked up): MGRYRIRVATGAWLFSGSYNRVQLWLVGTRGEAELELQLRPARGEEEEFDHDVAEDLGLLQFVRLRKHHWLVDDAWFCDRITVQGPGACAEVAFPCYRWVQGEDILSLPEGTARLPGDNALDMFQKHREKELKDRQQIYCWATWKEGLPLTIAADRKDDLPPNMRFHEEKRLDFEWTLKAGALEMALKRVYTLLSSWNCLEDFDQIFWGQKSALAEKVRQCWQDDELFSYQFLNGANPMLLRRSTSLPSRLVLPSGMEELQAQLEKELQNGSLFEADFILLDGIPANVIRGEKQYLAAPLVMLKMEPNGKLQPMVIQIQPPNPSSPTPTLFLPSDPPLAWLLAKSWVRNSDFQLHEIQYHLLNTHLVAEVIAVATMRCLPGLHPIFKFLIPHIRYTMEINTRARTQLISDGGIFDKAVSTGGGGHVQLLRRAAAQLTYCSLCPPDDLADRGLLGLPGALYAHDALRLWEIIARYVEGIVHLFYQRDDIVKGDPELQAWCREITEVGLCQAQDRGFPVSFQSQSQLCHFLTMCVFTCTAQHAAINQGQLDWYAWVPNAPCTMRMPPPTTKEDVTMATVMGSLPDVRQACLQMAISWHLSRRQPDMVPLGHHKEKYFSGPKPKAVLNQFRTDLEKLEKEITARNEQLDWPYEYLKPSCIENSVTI
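Purified human 12hLO at 150 nM in 25 mM Hepes, 0.01% Triton X-100, pH 7.0, preincubated 15 min at room temperature with compound. Reaction started with 40 uM arachidonic acid, 30 min at room temperature. Hydroperoxide measured by Fe-xylenol orange, 573/405 nm absorbance ratio.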
DT40 TDP1 no CPT = qHTS for Inhibitors of human tyrosyl-DNA phosphodiesterase 1 (TDP1): qHTS in cells in absence of CPT; DT40 Tdp1-/- hTDP1 cells, no CPT, ATP luminescence, 48 h; Potency, µM (top dose mostly 46.2 µM), most hits filed as inhibitors; hit rate 15% among 420,000; also: nearly all actives have a fitted effect of over 55% in size
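Cells were dispensed at 400 per well, compounds added by pin tool, plates incubated ≥48 hr at 37 °C, then CellTiter-Glo added for 30 min at room temperature before luminescence reading. Line: DT40 Tdp1-/- complemented with hTDP1; camptothecin omitted.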
HT1080NT lethal = qHTS for induction of synthetic lethality in tumor cells producing 2HG: qHTS for the HT-1080-NT fibrosarcoma cell line | AID 686970, 2013 | HT-1080-NT fibrosarcoma viability, CellTiter-Glo ATP luminescence, 48 h | Potency, µM (highest dose often 46.1 µM), actives largely listed as cytotoxic | hit rate 1.6% among 360,000;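 also: NT is the 2HG producing partner of a matched IDH1 knockdown line; nearly all actives have a fitted effect of over 55% in size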
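Toxicity toward the 2HG-producing NT line was scored as %Activity, normalised to DMSO and no-cell wells, from CellTiter-Glo luminescence after 48 hours' treatment.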
IL1B secr inh = qHTS for Inhibitors of Inflammasome Signaling: IL-1-beta AlphaLISA Primary Screen; AID 743279, 2014; activity change, % at 57.5 µM; hit rate 4.7% among 360,000; THP-1 LPS/ATP IL-1B secretion, AlphaLISA, 16 h; active compounds read low; in the data active = activity change below about -50%; inconclusive = mostly about -30% to -49%
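THP-1 cells pretreated 1 hr with compounds (up to 57.5 uM final), then stimulated with LPS (250 ng/mL final) plus ATP (1.25 mM final); secreted IL-1B measured by AlphaLISA after 16 hr, decreased signal indicating inhibition.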
Each line names hits and unclear results; the compound was inactive in the other large screens. Unless noted, calls follow the shape of the dose curve; as a rule, active = well fitted curve in the direction sought with a large enough effect; inconclusive = small, poorly fitted or top-dose-only effect, or another doubt; inactive = no such curve, though single readings can be large; an effect the other way counts as inactive or inconclusive.

CCC(C)n1c(O)c(/C=N/N2CCOCC2)c(=O)[nH]c1=S (configuration not stated)	TDP1 cell CPT 23.1µM
CC(C)[C@H](CO)Nc1nc(Nc2cccc(Cl)c2)c2ncn(C(C)C)c2n1	TDP1 cell CPT 9.4µM, DT40 TDP1 no CPT 9.4µM (no result: HT1080 IDH1KD tx, HT1080NT lethal, IL1B secr inh)
CCOc1ccccc1N1C(=O)NC(=O)/C(=C/c2ccc3c4c(cccc24)CC3)C1=O	TDP1 cell CPT inconclusive, DT40 TDP1 no CPT inconclusive, IL1B secr inh -89
CC(=O)Nc1ccc(-c2ccc(=O)n3c2[C@@H]2C[C@@H](CN(C(=O)c4cccs4)C2)C3)cc1	none (no result: TDP1 cell CPT, HT1080 IDH1KD tx, DT40 TDP1 no CPT, HT1080NT lethal, IL1B secr inh)
COC(=O)c1c(C)n(Cc2ccc3c(c2)OCO3)c2ccc(O)cc12	TDP1 cell CPT inconclusive, HT1080 IDH1KD tx inconclusive, 12-LOX inh 13µM, HT1080NT lethal inconclusive
Cc1nn(-c2cccc(Cl)c2)c2c1C(c1ccsc1)SCC(=O)N2 (configuration not stated)	none (no result: TDP1 cell CPT, HT1080 IDH1KD tx, DT40 TDP1 no CPT, HT1080NT lethal, IL1B secr inh)
O=C(O)c1cn(Cc2ccc(F)cc2)nn1	none (no result: TDP1 cell CPT, HT1080 IDH1KD tx, DT40 TDP1 no CPT, HT1080NT lethal, IL1B secr inh)
O=C(CF)N(O)c1ccc(C=Cc2ccccc2)cc1	TDP1 cell CPT 0.13µM, HT1080 IDH1KD tx inconclusive, DT40 TDP1 no CPT 0.0259µM
COC(=O)C1=C(c2c(C)noc2C)C[C@@H]2CC[C@H]1N2C(=O)NCc1ccc(C(F)(F)F)cc1	TDP1 cell CPT inconclusive, DT40 TDP1 no CPT inconclusive
O=C1NCN(c2ccccc2)C12CCN(C(c1ccccc1)c1nnnn1-c1ccc3c(c1)OCCO3)CC2 (configuration not stated)	TDP1 cell CPT inconclusive, HT1080 IDH1KD tx inconclusive, DT40 TDP1 no CPT inconclusive, HT1080NT lethal inconclusive
CN1Cc2ccccc2-n2ccnc2C12CCN(C(=O)c1cc(F)cc(F)c1)CC2	none (no result: TDP1 cell CPT, HT1080 IDH1KD tx, DT40 TDP1 no CPT, HT1080NT lethal, IL1B secr inh)
COC(=O)C1=C(c2ccc(Cl)c(C(F)(F)F)c2)C[C@@H]2CC[C@H]1N2C(=O)NCC1CC1	TDP1 cell CPT 15µM, DT40 TDP1 no CPT 18µM
COc1ccc(OCCn2c(NC(=O)c3ccc(OC)cc3)nc3ccccc32)cc1	TDP1 cell CPT 18µM, DT40 TDP1 no CPT 16µM (no result: HT1080 IDH1KD tx, HT1080NT lethal, IL1B secr inh)
CCOc1ccc(N=Cc2c(O)n(CCc3ccc(OC)c(OC)c3)c(=O)[nH]c2=O)cc1	TDP1 cell CPT inconclusive, 12-LOX inh inconclusive, DT40 TDP1 no CPT 16.4µM
COC(=O)C1=C(c2ccc(Cl)c(C(F)(F)F)c2)C[C@@H]2CC[C@H]1N2C(=O)NCc1cc(C)oc1C(F)(F)F	TDP1 cell CPT inconclusive, DT40 TDP1 no CPT 21µM
FC(F)(F)CN1C2CCC1CN(c1nccc(Cl)n1)C2	none (no result: TDP1 cell CPT, HT1080 IDH1KD tx, DT40 TDP1 no CPT, HT1080NT lethal, IL1B secr inh)
CC(C)(O)c1cn(C[C@H]2C[C@@H]3CCN2C[C@@H]3C(=O)N2CCOCC2)nn1	none (no result: TDP1 cell CPT, HT1080 IDH1KD tx, DT40 TDP1 no CPT, HT1080NT lethal, IL1B secr inh)
COc1ccc(C(=O)C(C)(C)NO)cc1	TDP1 cell CPT inconclusive, 12-LOX inh 5µM, DT40 TDP1 no CPT inconclusive
COCc1cc(C)c(C#N)c(=S)[nH]1	TDP1 cell CPT 1.16µM, DT40 TDP1 no CPT 0.82µM (no result: 12-LOX inh)
O=C1NCN(c2ccccc2)C12CCN(C(c1cccs1)c1nnnn1-c1ccc3c(c1)OCCO3)CC2 (configuration not stated)	TDP1 cell CPT 18.4µM, HT1080 IDH1KD tx inconclusive, 12-LOX inh inconclusive, DT40 TDP1 no CPT 16.4µM, HT1080NT lethal inconclusive
Cc1cnc(CCN)n1C1CC1	none (no result: TDP1 cell CPT, HT1080 IDH1KD tx, DT40 TDP1 no CPT, HT1080NT lethal, IL1B secr inh)
Cc1cccc(-n2c(O)c(/C=C3/C(c4ccccc4)=Nc4ccccc43)c(=O)[nH]c2=O)c1	TDP1 cell CPT 2.91µM, HT1080 IDH1KD tx 5.8µM, DT40 TDP1 no CPT 2.31µM, HT1080NT lethal 16.4µM
NS(=O)(=O)c1ccc(CCNc2ccn3nc(-c4cccc(C(F)(F)F)c4)cc3n2)cc1	TDP1 cell CPT inconclusive, DT40 TDP1 no CPT inconclusive, HT1080NT lethal inconclusive
CSc1nc2ccccc2n1C(=O)Oc1ccccc1	TDP1 cell CPT inconclusive
Nc1ccc(N=Nc2ccc(-c3ccc(N=Nc4c(S(=O)(=O)O)cc5cc(S(=O)(=O)O)c(N=Nc6ccccc6)c(O)c5c4N)cc3)cc2)c(N)c1	none (no result: TDP1 cell CPT, HT1080 IDH1KD tx, DT40 TDP1 no CPT, HT1080NT lethal, IL1B secr inh)
CC(C)C12CN3CCN(CC(C3)C1=O)C2	none (no result: TDP1 cell CPT, HT1080 IDH1KD tx, DT40 TDP1 no CPT, HT1080NT lethal, IL1B secr inh)
